Measurements taken from PubChem BioAssay (NCATS).
Values joined by “and” are separate entries in the source; they are usually repeats but may differ in a detail not shown here. Identical values can stand only once. Records with an inconclusive call do not appear. The source holds several records for some structures; these can differ, active in one and inactive in another. Active and inactive are the calls of the source. Unless noted, calls follow the shape of the dose curve; as a rule, active = well fitted curve in either direction with a large enough effect (not every such curve was filed as active); inconclusive = small, poorly fitted or top-dose-only effect, or another doubt; inactive = flat fitted curve, though single readings scatter.

What was measured:
[1] = AP1 Signaling Pathway (AID 357); details: ME-180 AP-1-bla reporter, EGF-induced, beta-lactamase ratio, 5 h; also: % is scaled to controls: 0 for no effect and ±100 for the full control effect
Summary of the method: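 ME-180 cells with beta-lactamase reporter under AP-1 response element, stimulated with EC50 EGF; compounds tested in titration series, 5 h at 37 °C. CCF4 substrate added 2.5 h at room temperature; 460/530 nm emission ratio gave %activity and AC50.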

[2] = molecular target: Cytochrome P450 1A2 (Homo sapiens) (UniProt P05177); test: p450-cyp1a2 (AID 410; calls by dose curve; also: potency is read from the fitted curve at half-maximal effect;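 as to activity change, negative = inhibition: -100% = full effect of reference inhibitor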); details: recombinant CYP1A2, luciferin-ME demethylation, luminescence; series mostly up to 25.6 µM
Chain of Cytochrome P450 1A2 (Homo sapiens) (P05177 whole entry, looked up): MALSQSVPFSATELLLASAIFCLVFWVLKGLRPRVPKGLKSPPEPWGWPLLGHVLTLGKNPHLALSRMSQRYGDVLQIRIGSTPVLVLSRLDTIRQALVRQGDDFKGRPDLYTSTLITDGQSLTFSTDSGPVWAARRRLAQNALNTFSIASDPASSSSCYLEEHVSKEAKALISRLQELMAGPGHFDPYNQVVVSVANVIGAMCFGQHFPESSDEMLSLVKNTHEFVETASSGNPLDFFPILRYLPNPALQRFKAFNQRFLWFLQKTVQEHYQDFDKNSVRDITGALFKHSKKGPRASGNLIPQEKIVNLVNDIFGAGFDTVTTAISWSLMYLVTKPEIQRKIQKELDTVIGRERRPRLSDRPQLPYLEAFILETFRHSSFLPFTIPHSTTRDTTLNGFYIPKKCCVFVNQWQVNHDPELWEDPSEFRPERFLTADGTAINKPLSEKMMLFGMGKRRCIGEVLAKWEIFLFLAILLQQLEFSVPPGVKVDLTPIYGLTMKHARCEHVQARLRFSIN
Summary of the method: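 Inhibition was calculated relative to 57 uM furafylline (full inhibition). The reaction used human CYP1A2 at 20nM with Luciferin-ME at its Km, 100uM, driven by an NADPH-regenerating system for 60 min at room temperature.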

[3] = NFAT Signaling Pathway (AID 444); details: Jurkat NFAT-bla M1, carbachol, beta-lactamase ratio, 5 h;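 also: carbachol stimulus at about its EC50 of 1 µM final; % is scaled to controls: 0 for no effect and ±100 for the full control effect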
Summary of the method: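 Jurkat cells with NFAT-driven β-lactamase reporter and co-expressed M1 receptor, stimulated with carbachol (final 1 uM, ~EC50), compound titration, 5 h at 37 °C. CCF4 loaded 1 h at RT; 460/530 nm ratio gave %activity and AC50.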

[4] = Stat Signaling Pathway (AID 446); details: ME-180 SIE beta-lactamase reporter, IL-6 stimulated, 5 h;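 also: ME-180 cervical cancer cells given 40 pM IL-6 alongside compound; SIE-controlled beta-lactamase reporter measured as 460/530 nm FRET emission ratio; % is scaled to controls: 0 for no effect and ±100 for the full control effect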
Summary of the method: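 ME-180 SIE-bla cells; overnight plating; cpd + IL-6 40 pM, 5 h, 37 C; LiveBLAzer 2.5 h RT; 460/530 nm emission ratio. Normalized to 300 pM IL-6 and 125 nM JAK inhibitor controls.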

[5] = molecular target: Glucocorticoid receptor (Homo sapiens) (UniProt P04150); test: GR-GFP Redistribution (AID 450;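 active = compounds whose dose series gives a full or clear partial fitted curve of increased nuclear translocation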; also: potency is read from the fitted curve at half-maximal effect); details: U2OS GR-GFP nuclear translocation, laser cytometry, 2 h
Chain of Glucocorticoid receptor (Homo sapiens) (P04150 whole entry, looked up, the tested form may be a part): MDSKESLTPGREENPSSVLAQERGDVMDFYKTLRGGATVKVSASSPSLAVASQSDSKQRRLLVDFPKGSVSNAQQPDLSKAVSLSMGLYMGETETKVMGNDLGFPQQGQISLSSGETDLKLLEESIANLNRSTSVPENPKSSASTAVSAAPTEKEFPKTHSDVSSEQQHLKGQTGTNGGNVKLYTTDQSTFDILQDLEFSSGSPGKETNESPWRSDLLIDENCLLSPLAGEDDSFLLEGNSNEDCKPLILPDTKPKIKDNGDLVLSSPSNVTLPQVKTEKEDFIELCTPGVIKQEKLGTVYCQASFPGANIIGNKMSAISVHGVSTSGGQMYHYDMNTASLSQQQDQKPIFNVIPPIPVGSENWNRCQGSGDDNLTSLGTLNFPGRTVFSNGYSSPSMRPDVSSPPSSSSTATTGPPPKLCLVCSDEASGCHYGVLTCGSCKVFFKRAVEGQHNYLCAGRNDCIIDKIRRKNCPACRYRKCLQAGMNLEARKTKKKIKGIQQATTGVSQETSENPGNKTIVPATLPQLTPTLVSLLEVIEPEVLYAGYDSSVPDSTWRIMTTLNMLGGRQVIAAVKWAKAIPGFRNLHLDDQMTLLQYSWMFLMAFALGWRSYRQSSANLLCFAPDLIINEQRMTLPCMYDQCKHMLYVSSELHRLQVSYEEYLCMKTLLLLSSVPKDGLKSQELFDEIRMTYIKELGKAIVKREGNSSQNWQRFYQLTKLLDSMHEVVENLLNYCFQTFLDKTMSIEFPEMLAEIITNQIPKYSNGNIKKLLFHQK

[6] = molecular target: Glucocorticoid receptor (Homo sapiens) (UniProt P04150); test: GR-EFC Redistribution (AID 451; calls by dose curve; also: potency is read from the fitted curve at half-maximal effect); details: CHO-K1 GR-EFC translocation, beta-gal luminescence, 2 h
Summary of the method: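 CHO-K1 cells expressing nuclear EA and GR-ED fragments of b-gal; compounds titrated up to 46 uM final, 2 h at 37 C. GR nuclear translocation read as complemented b-gal luminescence after 1 h RT detection.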

[7] = molecular target: Mitogen-activated protein kinase 10 (Mus musculus) (UniProt Q61831); test: JNK3 AlphaScreen Assay (AID 530); details: JNK3 lysate, c-Jun phosphorylation; series mostly up to 57.1 µM;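 also: kinase came from lysate of stimulated human HepG2 cells; signal reports phosphorylation of biotinylated GST-cJun 1-79 at Ser73 with 10 µM ATP; % is scaled to controls: 0 for no effect and ±100 for the full control effect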
Summary of the method: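 qHTS format: compounds tested as titrations against IL-1beta/TNF-alpha-activated HepG2 lysate JNK3 with biotin-GST-cJun substrate and 10 uM ATP at room temperature. Loss of anti-phospho-cJun AlphaScreen signal indicates inhibition.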

CCCCN1CCCC[C@H]1C(=O)Nc1c(C)cccc1C
activity change, negative = inhibition ([1]; at 17.2 µM (top of the series)): 0.542% (inactive) | Potency [2]: 5.01 µM (active) | activity change, negative = inhibition ([3]; at 17.2 µM (top of the series)): 3.05% (inactive) | activity, negative = inhibition ([4]; at 17.2 µM (top of the series)): 1.67% (inactive)

COc1ccc2c(c1)C(=O)N(CCc1ccc(S(=O)(=O)NC(=O)NC3CCCCC3)cc1)C(=O)C2(C)C
activity change, negative = inhibition ([1]; at 17.2 µM (top of the series)): 12.1% (inactive) | Potency [2]: inactive | activity, negative = inhibition ([4]; at 17.2 µM (top of the series)): -7.41% (inactive) | Potency [5]: > 20.6 µM (inactive) | Potency [6]: > 20.6 µM (inactive)

CC1=C(CC(=O)O)c2cc(F)ccc2/C1=C\c1ccc(S(C)(=O)=O)cc1
activity change, negative = inhibition ([1]; at 38 µM (top of the series)): 11.6% (inactive) | Potency [2]: 12.6 µM (active) | activity change, negative = inhibition ([3]; at 38 µM (top of the series)): 13.8% (inactive) | activity, negative = inhibition ([4]; at 38 µM (top of the series)): -25.4% (inactive) | Potency [7]: inactive

COc1ccc(Cl)cc1C(=O)NCCc1ccc(S(=O)(=O)NC(=O)NC2CCCCC2)cc1
activity change, negative = inhibition ([1]; at 17.2 µM (top of the series)): -12.3% (inactive) and -19.5% (inactive) | activity change, negative = inhibition ([1]; at 38 µM (top of the series)): -26.7% (inactive) | Potency [2]: inactive | activity change, negative = inhibition ([3]; at 17.2 µM (top of the series)): -3.12% (inactive) and -29.5% (inactive) | activity change, negative = inhibition ([3]; at 38 µM (top of the series)): 0.0491% (inactive) | activity, negative = inhibition ([4]; at 17.2 µM (top of the series)): -3.96% (inactive) and -3.07% (inactive) | activity, negative = inhibition ([4]; at 38 µM (top of the series)): 4.48% (inactive)

CC(=O)c1ccc2c(c1)N(CCCN(C)C)c1ccccc1S2
activity change, negative = inhibition ([1]; at 17.2 µM (top of the series)): 24.3% (inactive) | Potency [2]: 1.58 µM (active) | activity, negative = inhibition ([4]; at 17.2 µM (top of the series)): -0.766% (inactive) | Potency [5]: > 20.6 µM (inactive) | Potency [6]: > 20.6 µM (inactive)

CCN(CC)CCOC(=O)C1(C2CCCCC2)CCCCC1
activity change, negative = inhibition ([1]; at 17.2 µM (top of the series)): 21% (inactive) | activity change, negative = inhibition ([1]; at 38 µM (top of the series)): 20.8% (inactive) | activity change, negative = inhibition ([3]; at 17.2 µM (top of the series)): -68.8% (active) | activity change, negative = inhibition ([3]; at 38 µM (top of the series)): -63.7% (active) | activity, negative = inhibition ([4]; at 17.2 µM (top of the series)): 0.488% (inactive) and 9.07% (inactive) | activity, negative = inhibition ([4]; at 38 µM (top of the series)): -26% (inactive)

Cc1cc(N)c2ccccc2[n+]1CCCCCCCCCC[n+]1c(C)cc(N)c2ccccc21
activity change, negative = inhibition ([1]; at 17.2 µM (top of the series)): -20.8% (inactive) | Potency [2]: inactive and 10 µM (active) and 15.8 µM (active) | activity change, negative = inhibition ([3]; at 38 µM (top of the series)): -78.7% (active) | activity, negative = inhibition ([4]; at 17.2 µM (top of the series)): -1.05% (inactive) | activity, negative = inhibition ([4]; at 38 µM (top of the series)): -10.8% (inactive) | Potency [5]: > 46 µM (inactive) and > 20.6 µM (inactive) | Potency [6]: > 46 µM (inactive) and > 20.6 µM (inactive) | Potency [7]: inactive

Cc1cc2c(cc1S(N)(=O)=O)S(=O)(=O)CCC2
activity change, negative = inhibition ([1]; at 17.2 µM (top of the series)): 4.34% (inactive) | Potency [2]: inactive | activity change, negative = inhibition ([3]; at 17.2 µM (top of the series)): 1.69% (inactive) | activity, negative = inhibition ([4]; at 17.2 µM (top of the series)): -10.1% (inactive) | Potency [5]: > 20.6 µM (inactive) | Potency [6]: > 20.6 µM (inactive) | Potency [7]: inactive

CCCCN(CCCC)CCCOC(=O)c1ccc(N)cc1
activity change, negative = inhibition ([1]; at 17.2 µM (top of the series)): -6.24% (inactive) and -3.31% (inactive) | Potency [2]: 10 µM (active) | activity, negative = inhibition ([4]; at 17.2 µM (top of the series)): -8.33% (inactive) and 3.52% (inactive) | Potency [5]: > 20.6 µM (inactive) | Potency [6]: > 20.6 µM (inactive) | Potency [7]: inactive

c1ccc2c(CC3=NCCN3)cccc2c1
activity change, negative = inhibition ([1]; at 17.2 µM (top of the series)): 14% (inactive) and 7.7% (inactive) | Potency [2]: inactive | activity change, negative = inhibition ([3]; at 17.2 µM (top of the series)): -19.1% (inactive) | activity, negative = inhibition ([4]; at 17.2 µM (top of the series)): 6.58% (inactive) and 9.6% (inactive)
